# This is a sample that favours compounds with a hit; in the whole collection about 2.3% have one here.
# S2 tox: cell viability loss in ATXN counter-screen | S2 cells (HEK-293 line with an ATXN2-luciferase reporter) viability, CellTiter-Fluor protease fluorescence, 24 h | Potency, µM (doses to about 56.7 µM), usual class: cytotoxic | 400,000 tested, 0.49% active; further: nearly all actives have a fitted effect of over 40% in size
# ATXN2 expr inh: reduces ATXN2 reporter expression in HEK-293 cells. Potency, µM (highest dose often 57 µM), without a hit: at the highest dose activity change, negative = inhibition, hits mostly inhibitors. HEK-293 ATXN2-luciferase reporter, luminescence, 24 h. AID 1745845. 360,000 tested, 0.72% active; further: on the % scale 0 is the no-effect control and ±100 the full control effect; nearly all actives have a fitted effect of over 55% in size
#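 ATXN2-luciferase reporter cells (luciferase flanked by upstream and downstream ATXN2 gene portions) were treated 24 h at 37 °C with compounds at up to 57 uM. SteadyGlo luminescence gave expression; GF-AFC fluorescence gave viability.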
# TGFb inhibitor: TGF-b pathway inhibition. HepG2 CAGA-GFP TGF-b/SMAD3 reporter, GFP fluorescence, 18 h; TGF-beta stimulated, 500 pg/mL final. 410,000 tested, 1.2% active. Potency, µM (doses to about 46.1 µM), for the others: top-dose activity, negative = inhibition, usual class: inhibitors. AID 588855; further: on the % scale 0 is the no-effect control and ±100 the full control effect; nearly all actives have a fitted effect of over 65% in size
#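 TGF-beta reporter screen: HEPG2 CAGA-GFP, 1% FBS, 500 pg/mL TGF-beta final, 18 h; per-cell GFP summed per well; curves fitted and categorized by class.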
# HepG2 viability: kills HepG2 cells in TGF-b inhibitor counter-screen. Potency, µM (titrated, usually from 46.1 µM), for the others: at the highest dose activity change, negative = cytotoxicity, hits mostly cytotoxic. HepG2 CAGA-GFP viability, ATP luminescence, 18 h. 410,000 tested, 0.76% active
#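 HepG2 CAGA-GFP cells (1000/well, DMEM with 1% FBS) received compound, then TGF-beta at 500 pg/mL final, and were incubated 18 hours at 37 degrees C. Viability was read by CellTiter-Glo luminescence. Media-only wells were set as complete cell-killing and DMSO as no toxicity.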
# * marks the source's active call; other numbers are inactive results; i = inactive; u = inconclusive; x = no result given; ! = a repeat was not active; [ ] = remark or other dose. The call rests on the fitted dose curve; in most records, active means well fitted curve in the direction sought with a large enough effect; inconclusive means small, poorly fitted or top-dose-only effect, or another doubt; inactive means no such curve, though single readings can be large; an effect the other way counts as inactive or inconclusive. Potency means the concentration at half of the fitted maximal effect.
SMILES,S2 tox,ATXN2 expr inh,TGFb inhibitor,HepG2 viability
COC[C@@H](c1ccc(C(F)(F)F)cc1)N1CCN(C2(C)CCN(C(=O)c3c(C)ncnc3C)CC2)C[C@H]1C,i,-11%,x,x
O=C(O)C#CC(=O)O,x,x,u,-20%
OC(c1cccnc1)c1ccc2c(c1)CN(Cc1cccc3c1OCO3)CCO2 (stereo not drawn),i,x,x,x
Cc1cc(C(=O)Nn2c(-c3ccc(Br)cc3)nc3ccccc3c2=O)ccc1[N+](=O)[O-],i,0%,13µM*,-31%
Cc1cccc(-c2nc(CSCC(=O)N3CCN(c4ccccc4)CC3)c(C)o2)c1,x,x,11µM*,-27%
O=S(=O)(NCc1csc(-c2cccs2)n1)c1cccc(C(F)(F)F)c1,x,16%,16µM*,-97%
CC(=O)C1=C(c2ccc(Cl)c(Cl)c2)N(C(C)=O)n2cnnc2S1,x,x,5.6µM*,-94%
CCCN1C(=O)C(O)(CC(=O)c2ccc(C(C)C)cc2)c2ccccc21 (stereo not drawn),x,x,x,-26%
Cc1cc(C)cc(Nc2cc(C(=O)NCCCN(Cc3ccccc3)C(C)C)c3ccccc3n2)c1,13µM*,14µM*,-30%,1%
COc1ccc(C)cc1-n1nnnc1SCc1nc(N)nc(N(C)C)n1,i,-20%,11µM*,-37%
O=C(Nc1cccc2cccnc12)c1ccc(Br)cc1,x,x,-4%,-27%
COc1ccccc1C(=O)N[C@@H]1c2ccccc2C2(CCN(Cc3cnn(C)c3C)CC2)[C@H]1O,i,x,x,x
CC[C@H](C)[C@@H](CN[C@H](C)CNC)NCCC(c1ccccc1)c1ccccc1,32µM*,u,u,22µM*
C/C(=N\NC(=O)C(c1ccccc1)c1ccccc1)c1ccccn1,6.3µM*,3.5µM*,u,-13%
Cc1ccc(S(=O)(=O)CCC(=O)c2cccc([N+](=O)[O-])c2)cc1,u,u,11µM*,-67%
O=[N+]([O-])c1ccc(O)c(/C=N/Nc2ncnc3c2cnn3-c2ccccc2)c1,u,2.8µM*,u,-78%
COc1cccc(CNc2nc(NCC3CC3)nc3ccsc23)c1,u,u,u,-39%
CCC1CN(C(=O)N2CCC(C(=O)NCCc3ccccc3C)CC2)c2ccccc2O1 (stereo not drawn),x,x,u,-30%
Cc1ccccc1N1CCN(CCc2nnc3n2CCCC3)CC1,i,8%,x,x
COc1ccc(C(=O)N/N=C/c2ccc(OC)c(COc3c(F)c(F)cc(F)c3F)c2)cc1,i,-9%,0%,-35%
COc1cccc(C2=C(C(C)=O)Sc3nncn3N2C(C)=O)c1,x,x,u,-75%
Cc1ccccc1N1CCN(C(=O)C2CCC(=O)N(C3CCCC3)C2)CC1 (stereo not drawn),i,-12%,-7%,-7%
O=C(O)C1=CC(O)C(O)[C@H](O)C1 (stereo partly drawn),x,1%,x,x
COc1ccccc1-n1cc(CN2CCOc3ccc(CN4C[C@@H](C)O[C@@H](C)C4)cc3C2)cn1,i,x,x,x
O=C(Nc1ccc2nc3n(c(=O)c2c1)CCCCC3)c1ccccc1[N+](=O)[O-],i,1%,9%,-12%
SMILES,S2 tox,ATXN2 expr inh,TGFb inhibitor,HepG2 viability
COc1cc(OC)c2c(-c3ccccc3)cc(=O)oc2c1C(CCN1CCCCC1)c1ccc(N(C)C)cc1 (stereo not drawn),22µM*,u,u,-70%
CCOC(=O)/C(=N/Nc1ccc(C)cc1)S(=O)(=O)c1ccc(Cl)cc1,i,60%,0%,4%
CCn1ccc2c(OCC(=O)Nc3ccc(C)c(Cl)c3)cccc2c1=O,x,u,7.1µM*,-37%
CCOc1ccccc1NC(=O)CSc1nc2ccccc2c2nc(CCn3cncc3C)nn12,28µM*,-1%,u,-23%
COc1cccc(OCC(O)CN2CCC(CN3C(=O)c4cccc5cccc(c45)C3=O)CC2)c1 (stereo not drawn),u,u,u,14µM*
CC[C@]12c3[nH]c4cc(-c5ccco5)ccc4c3CCN1C(=O)[C@@H](CC(=O)NC/C=C(\C)CCC=C(C)C)C[C@@H]2C(=O)N1CCN(C(=O)C2CC2)CC1,i,u,u,-12%
CC1C(=O)C(C)C(c2cc(Cl)ccc2O)NC1c1cc(Cl)ccc1O (stereo not drawn),x,25µM*,u,-144%
CCc1nc2c(OCc3cc(Cl)cc(Cl)c3)cccn2c1N(C)C(=O)CC(C)C,u,u,u,-52%
CC(C)(C)c1ccc(C(=O)N2CCC(=O)N(C(COCc3ccccc3)Cc3ccccc3)CC2)cc1 (stereo not drawn),x,u,u,-61%
Cc1ccc2nc(NCc3ccccc3Cl)c3nnnn3c2c1,i,8%,69%,-3%
CCc1cc2cc(OC)c(OC)cc2c(Cc2ccccc2)n1,i,21%,x,x
CCN1CCN(CCNC(=O)c2ccc(/C=C3/Sc4ccccc4N(Cc4cccc(Cl)c4)C3=O)cc2)CC1,28µM*,25µM*,u,22µM*
Cc1ccc(-c2ccc(/C=N/c3ncn[nH]3)o2)cc1Cl,i,16µM*,u,-21%
COc1cccc(Cn2nnc(C(=O)NCCc3ccc(Cl)cc3)c2N)c1,i,-11%,u,18µM*
COc1ccccc1CNc1ncnc2sc(C(=O)N3CCN(C)CC3)c(C)c12,i,x,x,x
COc1cccc(-c2oc3ccc(C)cc3c(=O)c2O)c1,i,u,8.9µM*,-30%
CC(=O)Nc1ccc(NC(=O)c2ccc(Cl)c(S(=O)(=O)N3CCc4ccccc43)c2)cc1,u,-20%,0%,1%
Cn1ncc2c(NCc3ccco3)ncnc21,x,x,1%,-16%
COc1cc(/C=C2\SC(=S)N(CCC(=O)Nc3ccccc3)C2=O)cc(OC)c1OC,i,-8%,23%,16%
O=C(Cn1cccc1C(=O)c1ccccc1)NCCCN1CCOCC1,i,0%,2%,-14%
CC(=O)Nc1ccc(/C=C/c2nc3ccccc3s2)cc1,x,x,-21%,-33%
O=c1cc(-c2ccccc2Cl)oc2cc(O)cc(O)c12,i,40%,-21%,-18%
C=CCc1cccc(/C=N/NC(=O)CNc2ccccc2OC)c1O,i,u,13µM*,-24%
CNC(=O)c1cc(-c2cccs2)on1,x,x,u,-9%
O=C(NN=Cc1c(O)ccc2ccccc12)c1ccc2c(c1)OCO2,i,3.2µM*,u,-81%
Cc1c(Cl)cccc1NS(=O)(=O)c1ccc(NS(=O)(=O)c2ccc3c(c2)OCCO3)cc1,i,u,16µM*,-42%
C[C@H](CO)N1C[C@H](C)[C@H](CN(C)Cc2ccc(-c3ccccc3)cc2)Oc2ccc(NS(=O)(=O)c3ccccc3)cc2CC1=O,u,u,u,11µM*
CCOC(=O)CC(NC(=O)CCc1c(C)nc2c(-c3ccccc3)c(C)nn2c1C)c1ccc(OC(C)C)cc1 (stereo not drawn),x,u,16µM*,-35%

# Source: PubChem BioAssay (National Center for Advancing Translational Sciences (NCATS))
